Compounds with a hit are over-represented: about 2.3% of the library has one in this group of screens.
Tau filament bind: binders of human tau filaments; P10636; recombinant tau filaments, thioflavin S fluorescence, 15 h; filaments grown with octadecylsulfate alongside compound; Potency, µM (series often up to 57.1 µM), inactives show at the highest dose activity change, negative = inhibition; 71,000 tested, 2% active; AID 596;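 further: potency means the concentration at half of the fitted maximal effect; on the % scale 0 is the no-effect control and ±100 the full control effect; actives lower thioflavin S fluorescence by blocking filaments or displacing dye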
Target sequence (P10636 whole entry, looked up): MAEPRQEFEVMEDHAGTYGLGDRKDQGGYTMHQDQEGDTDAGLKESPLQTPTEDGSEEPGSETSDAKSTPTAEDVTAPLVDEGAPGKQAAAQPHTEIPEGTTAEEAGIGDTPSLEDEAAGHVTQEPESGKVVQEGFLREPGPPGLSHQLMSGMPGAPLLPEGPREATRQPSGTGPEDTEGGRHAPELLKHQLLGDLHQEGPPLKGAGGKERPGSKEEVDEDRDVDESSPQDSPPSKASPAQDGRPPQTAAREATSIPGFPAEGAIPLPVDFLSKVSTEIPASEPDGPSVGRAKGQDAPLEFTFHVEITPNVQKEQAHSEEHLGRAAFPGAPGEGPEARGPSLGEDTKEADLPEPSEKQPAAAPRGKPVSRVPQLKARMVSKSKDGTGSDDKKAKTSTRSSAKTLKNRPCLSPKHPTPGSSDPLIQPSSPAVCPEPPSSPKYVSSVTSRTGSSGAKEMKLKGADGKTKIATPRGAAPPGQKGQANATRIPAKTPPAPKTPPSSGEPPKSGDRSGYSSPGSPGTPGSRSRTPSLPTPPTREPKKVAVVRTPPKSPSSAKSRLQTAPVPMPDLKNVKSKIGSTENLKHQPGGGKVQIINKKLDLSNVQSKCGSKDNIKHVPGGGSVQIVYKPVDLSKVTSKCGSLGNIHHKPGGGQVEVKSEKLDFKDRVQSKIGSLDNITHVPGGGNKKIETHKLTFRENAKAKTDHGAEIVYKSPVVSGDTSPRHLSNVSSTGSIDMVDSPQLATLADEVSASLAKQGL
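Quantitative HTS: thioflavine S signal from ODS-induced tau filaments, excited at 450 nm, emission 510 nm. Conditions: 1 uM tau, 30 uM ODS, 15 h at 37 C, pH 7.4.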
DNA Pol III inh: blocks replication by bacterial DNA polymerase III holoenzyme; reconstituted DNA polymerase III holoenzyme replication, biochemical; Potency, µM (top dose mostly 57.1 µM), inactives show top-dose activity change, negative = inhibition; 71,000 tested, 0.25% active; further: potency means the concentration at half of the fitted maximal effect; on the % scale 0 is the no-effect control and ±100 the full control effect
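Reconstituted *E. coli* holoenzyme (0.35 nM Pol III, 1 nM beta, 154 nM SSB, 2 nM primase) was preincubated with compound for 15 min at RT. Synthesis on 1.4 nM ssM13Gori ran 35 min, then was stopped with PicoGreen/EDTA and read as dsDNA fluorescence.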
BRCT inh green: blocks human BRCA1 BRCT binding to phosphopeptide, green readout | 75,000 tested, 0.05% active | BRCA1 BRCT-phosphopeptide binding, green fluorescence polarization | Potency, µM (doses to about 76.9 µM), for inactives: at the top dose activity change, negative = inhibition, most hits filed as inhibitors | P38398;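 further: potency means the concentration at half of the fitted maximal effect; plate controls were peptide without protein for full effect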
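Fluorescence polarization: His-tagged BRCT (~35 kDa BRCA1 C-terminus, 250 nM) bound to 100 nM fluorescein-labeled phosphorylated 10-aa BACH1 peptide, pH 7.3 phosphate buffer with DTT and Tween 20. Compounds incubated 12 min at room temperature; inhibition read as lowered polarization.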
Hsp90 Hop PPI: changes Hsp90-Hop TPR2A binding signal, up or down. AlphaScreen TPR2A-His6 binding biotin-Hsp90 C-terminal peptide. Potency, µM (titrated, usually from 57 µM), without a hit: at the highest dose activity change, negative = inhibition. 71,000 tested, 0.44% active; active means well fitted curve in either direction with a large enough effect; inconclusive means small, poorly fitted or top-dose-only effect, or another doubt; further: potency means the concentration at half of the fitted maximal effect; on the % scale 0 is the no-effect control and ±100 the full control effect
YjeE inh: YjeE (TsaE) inhibition, E. coli; 71,000 tested, 0.05% active; P0AF67; AID 605; purified YjeE enzyme, qHTS inhibition assay; Potency, µM
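Fluorescence polarization of a BODIPY Texas Red–ADP probe (2 uM) bound to purified YjeE (10 uM) was read after 15 min room-temperature incubation with compounds. Loss of polarization marks inhibitors; ADP serves as titrated control.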
BRCT inh red: disrupts BRCA1 BRCT binding to phosphoprotein, red fluorophore readout. P38398. BRCT-phosphopeptide binding, red fluorescence polarization. Potency, µM (top dose mostly 76.9 µM), without a hit: at the top dose activity change, negative = inhibition, hits mostly inhibitors. 75,000 tested, 0.03% active; further: on the % scale 0 is the no-effect control and ±100 the full control effect
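Fluorescence polarization: 100 nM His-tagged BRCA1 BRCT with 100 nM TAMRA-labelled phospho-BACH1 decapeptide, phosphate buffer pH 7.3 with 150 mM NaCl, DTT, 0.01% Tween 20; 12 min RT. Binding inhibition seen as FP decrease.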
Starred values were filed as active, the others as inactive; i = inactive; ? = inconclusive; nt = not tested or not shown; [ ] = dose if it differs, or a comment. Unless noted, the call rests on the fitted dose curve; in most records, active means well fitted curve in the direction sought with a large enough effect; inconclusive means small, poorly fitted or top-dose-only effect, or another doubt; inactive means no such curve, though single readings can be large; an effect the other way counts as inactive or inconclusive.

SMILES	Tau filament bind	DNA Pol III inh	BRCT inh green	Hsp90 Hop PPI	YjeE inh	BRCT inh red
COC(=O)c1ccc(C(NC(=O)OCc2ccccc2)/C(C)=C/[C@@H](C)C(=O)NCCO)cc1 (stereo partly drawn)	-18.8%	-1.1%	-1.2%	-2.2%	i	-5.7%
O=C1C2C3C=CC(C3)C2C(=O)N1c1ncn[nH]1 (stereo not drawn)	-11.4%	12.6µM*	-0.5%	-4.6%	i	-0.2%
O=C(O)c1ccccc1NS(=O)(=O)c1ccc2c3c(cccc13)C(=O)N2	-1.3%	-7.7%	-3.6%	-0.1%	i	0.9%
CCC(C)Nc1ccc(NC(C)CC)cc1 (stereo not drawn)	15.8µM*	7.1%	0.2%	?	100µM*	-7.9%
c1ccc(C2=NN[C@@H]3c4ccccc4-c4ccccc4N3C2)cc1	3.98µM*	-15.4%[11.4 µM]	3.4%[15.4 µM]	-6.7%[11 µM]	i	-1.1%[15.4 µM]
CN(C)CCCN1c2ccccc2Sc2ccc(Cl)cc21	5.01µM*	-11.5%[25.6 µM]	-1.7%[3.08 µM]	-12.0%[26 µM]	i	0.9%
CCOC(=O)[C@]1(C(NC(=O)OC)c2cccc(F)c2)CCCC1=O (stereo partly drawn)	nt	nt	-0.4%[15.4 µM]	nt	nt	-0.2%[15.4 µM]
COc1ccc(N2CCN(C(c3cccs3)C(C)NS(=O)(=O)c3ccccc3)CC2)cc1 (stereo not drawn)	15.8µM*	-1.1%	-1.8%	?	i	-0.8%
CCNc1ncc2nc(-c3ccc(F)cc3)c(=O)n(C)c2n1	-5.6%	-1.9%	-4.2%	-1.3%	i	1.2%
CCC/C=C(\CCC)C(NC(=O)Oc1ccc(F)cc1)c1ccc(C(=O)OC)cc1 (stereo not drawn)	1.1%	-3.2%	-0.9%	2.1%	i	-1.2%
C[C@H]1CN(CCO)CCN1c1ccccc1	7.5%[11.4 µM]	-9.6%[11.4 µM]	-0.6%[15.4 µM]	-6.7%[11 µM]	i	1.5%[15.4 µM]
O=c1[nH]c2c(cc1CNCCN1CCOCC1)c(-c1cccc(F)c1)nn2-c1ccccc1	?	-6.9%	11.1%	?	i	15.6%
COc1ccc(Cn2c3nc4ccccc4nc3c3c(=O)n(Cc4ccco4)cnc32)cc1	15.8µM*	-15.3%	2.3%	-4.8%	i	-0.8%
COc1cccc(-c2cc(=O)c3cc(O)ccc3o2)c1	31.6µM*	-13.8%	-2.3%	-1.0%	i	-1.2%
CCc1ccc(NC(=O)c2ccc3c(c2)C(=O)N(Cc2ccco2)C3=O)cc1	25.1µM*	-1.8%	-0.5%	-3.5%[2.3 µM]	i	0.7%
COc1ccc(N2CCC(CNS(=O)(=O)c3cccc(C(F)(F)F)c3)C2)cc1 (stereo not drawn)	1.26µM*	-4.5%	0.3%	-23.7%	i	2.2%
COC(=O)C/C=C\[C@@H](C)[C@@H](/C=N\OCC[C@H]1C=C[C@H](OC(C)=O)[C@@H](COC(C)=O)O1)NS(=O)(=O)c1ccc(C)cc1	nt	nt	0.0%[15.4 µM]	nt	nt	-5.6%[15.4 µM]
CC(C)[C@@H](CC(=O)N[C@@H]1CCNC[C@H]1C(=O)N[C@H](CC(=O)N[C@@H](CCC(=O)O)CC(=O)O)Cc1c[nH]c2ccccc12)NC(=O)C[C@H](Cc1c[nH]c2ccccc12)NC(=O)[C@@H]1CCCC[C@H]1N	-5.2%	-4.1%	nt	-11.5%	i	nt
CSc1ccc2c(c1)N(CCC1CCCCN1C)c1ccccc1S2 (stereo not drawn)	nt	nt	-0.1%[3.08 µM]	nt	nt	-0.7%
Cc1ccccc1/C=C\C1=NCCN1	1.3%	-4.5%	-1.6%	-12.3%	i	0.8%
CS(=O)(=O)Nc1ccc(Nc2c3ccccc3nc3ccccc23)cc1	1.58µM*	-7.8%[11.4 µM]	-1.6%[15.4 µM]	-2.6%[11 µM]	i	1.0%[15.4 µM]
C[N+](C)(C)CCC(=O)c1cccc2ccccc12	11.2%	-7.3%	-2.7%	-7.4%	i	-1.5%
O=Nc1ccc(Nc2ccccc2)cc1	31.6µM*	1.3%	-0.8%	-11.1%	i	0.6%
c1ccc(-c2cccc(-c3ccccn3)n2)nc1	-3.2%	1.5%	-0.5%	3.16µM*	i	1.0%
CN(C)c1ncc2nc(-c3ccc(F)cc3)c(=O)n(C3CC3)c2n1	72.2%	-5.0%	-8.8%	-2.8%	i	-3.9%
SMILES	Tau filament bind	DNA Pol III inh	BRCT inh green	Hsp90 Hop PPI	YjeE inh	BRCT inh red
CC1(C)CC(=O)C2=C(C1)Oc1ncn(Cc3ccco3)c(=N)c1C2c1ccccc1 (stereo not drawn)	15.8µM*	-7.1%	4.0%	-12.9%	i	0.8%
COc1ccccc1CNc1ncnc2ccc(-c3cccc(C#N)c3)cc12	i	-6.7%	-2.1%	-7.5%	i	0.3%
CCOCCCNC(=O)c1cc2c(=O)n3cccc(C)c3nc2n1C	34.8%	-4.0%	-1.3%	0.5%	i	-0.3%
c1cn2c(NC3CCCC3)c(-c3ccc(N4CCOCC4)cc3)nc2cn1	14.9%	-7.3%	-1.2%	7.1%	i	0.7%
Cc1nn(-c2ccccc2)c2[nH]c(=O)c(CNc3ccc(N4CCOCC4)cc3)cc12	20µM*	-4.3%	6.0%	?	i	-1.9%
N/N=C1/c2ccccc2N[C@H]1OC(=O)Nc1ccccc1	3.16µM*	?	-0.3%[15.4 µM]	-8.0%[11 µM]	i	1.1%[15.4 µM]
CCCc1nnc2n1N=C(c1ccc(OC)c(OC)c1)CS2	15.1%	-3.4%	1.7%	0.1%	i	-0.5%
O=S(=O)(c1ccccc1)N1CCC2(CCN(c3ccc(-c4ccccc4)cc3)CC2)CC1	9.3%	-3.9%	-0.8%	-0.3%	i	-0.6%
Nc1nc(C(=O)O)c(N=Nc2ccccc2)c(=O)[nH]1	5.01µM*	2.2%[11.4 µM]	0.9%[15.4 µM]	-27.0%[11 µM]	i	0.2%[15.4 µM]
CCOc1ccc2[nH]c(=O)c(=O)[nH]c2c1	10µM*	-7.8%	1.4%	-3.4%	i	0.8%
CC(C)[C@@H](CC(=O)N[C@@H]1CCNC[C@H]1C(=O)N[C@H](CC(=O)N[C@@H](CCC(=O)O)CC(=O)O)Cc1ccccc1)NC(=O)C[C@H](Cc1c[nH]c2ccccc12)NC(=O)[C@@H]1CCCC[C@H]1N	-25.2%	-0.3%	nt	31.6µM*	?	nt
Cc1cc(NC(=O)c2cc(-c3ccncc3)nc3c(C)cccc23)no1	3.16µM*	-7.2%	-2.5%	-10.3%	i	2.7%
CCOc1ccc2c(c1)c1nnc(SCC3CCCO3)nc1n2C (stereo not drawn)	31.6µM*	-13.1%	1.6%	1.6%	i	0.1%
CCCn1c(=O)c(C(=O)Nc2nnc(C)s2)c(O)c2ccccc21	-1.5%	-2.9%	-3.0%	0.7%	i	-0.8%
CC(=O)[C@H]1CC[C@@H]2[C@]1(C)CC=C1[C@]23C=C[C@]2(C[C@H](O)CC[C@@]12C)[C@H](C(=O)O)[C@@H]3C(=O)O	-2.8%[11.4 µM]	-6.9%[11.4 µM]	2.1%[15.4 µM]	-1.9%[11 µM]	i	-2.1%[15.4 µM]
COc1ccc(CCNC(=O)CC2Nc3ccccc3NC2=O)cc1 (stereo not drawn)	12.6µM*	-5.8%	0.9%	-8.6%	i	1.2%
N=C(N)SCc1ccc(Cl)cc1Cl (tested in a mixture with another compound)	-0.9%[11.4 µM]	-1.8%[11.4 µM]	-0.9%[15.4 µM]	-5.9%[11 µM]	i	0.3%[15.4 µM]
CC1(C)O[C@@H]2C[C@H]3[C@H]4C[C@H](F)C5=CC(=O)CC[C@]5(C)[C@@H]4[C@H](O)C[C@]3(C)[C@]2(C(=O)CO)O1	-6.8%[25.6 µM]	-0.4%[25.6 µM]	-4.3%[34.4 µM]	-2.9%[26 µM]	i	-0.7%[34.4 µM]
OCCN1CCN(CCCN2c3ccccc3Sc3ccc(Cl)cc32)CC1	26.7%[25.6 µM]	-11.6%[25.6 µM]	-1.8%	-6.5%[26 µM]	i	-2.3%

Assay outcomes from PubChem BioAssay.
